Compound activity as filed in PubChem BioAssay.
Many of the other results were omitted from the sample, so hits are more common in it than they were.
Pf Dd2 growth: inhibitors of Plasmodium falciparum Dd2 growth. AID 1347417. 120,000 tested, 4.3% active. P. falciparum Dd2 growth, SYBR Green, 72 h. Potency, µM (highest dose often 28.9 µM), for inactives: at the highest dose activity, negative = inhibition, usual class: inhibitors; active means well fitted inhibition curve with a large enough effect;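 further: plate controls were DMSO vehicle for no effect and reference drug for full effect; nearly all actives have a fitted effect of over 65% in size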
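Infected erythrocytes (Dd2, 0.3% parasitemia, 2.5% hematocrit final) are added to compound in RPMI-1640/Albumax II medium, grown 72 h at 37C in low oxygen, then lysed with saponin/Triton-X containing SYBR Green and read by fluorescence.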
* = called active by the depositor; i = inactive; [ ] = dose if it differs, or a comment. Potency means the concentration at half of the fitted maximal effect.

SMILES	Pf Dd2 growth
CCOC(=O)c1c(C)[nH]c(CCC(=O)NCCCN2CCN(c3ccc(F)cc3)CC2)c1C	-16.9%
COc1cc2c(cc1OC)C(COc1ccc(F)cc1)N(C(=O)C(C)C)CC2 (stereo not given)	-7.6%
COc1ccc(-c2cn3c(n2)N(C(=O)Cn2ccnc2)CCC3)cc1	6.3%
CC(=O)c1cccc(NC(=O)Cn2c(-c3ccc(F)cc3)nc(C)c(CCO)c2=O)c1	-29.1%
CCOC(=O)C1=C(CN2CCN(C)CC2)NC(=O)NC1c1ccc(F)cc1 (stereo not given)	48.7%
COc1cccc(-c2nc(SCc3ccc(C)cc3)n3[nH]c(=O)cc3n2)c1	i
Cc1cn2nc(C(=O)Nc3ccc(N(C)C)cc3)cc2c(N2CCCC2)n1	0.631µM*
CCOc1ccccc1NC(=O)Cn1c(=O)n(Cc2ccco2)c(=O)c2cccnc21	11.2µM*
O=C(NC1CC1)[C@@H]1CN(Cc2cccnc2)C[C@H]1CO	12.5%
COc1ccc(CCNc2ncnc3c2c(-c2ccccc2)cn3-c2ccc(Cl)cc2)cc1OC	i
CCOC(=O)c1ccc(NC(=O)c2c(OCC)cc(=O)n3c2CCCC3)cc1	-12.3%
CCOC(=O)C1CCN(C(=O)C2CCN(c3nnc(C)c4c(C)n(-c5ccccc5)nc34)CC2)CC1	3.16µM*
Cc1ccnc(N2CC3CCC(C2)N3CC(F)(F)F)c1[N+](=O)[O-]	6.1%
Cc1ccc2c(c1)N(CC(=O)N1[C@@H]3CC[C@H]1CNC(=O)C3)C(=O)CO2	-1.4%
COc1ccc(C2(C(=O)N3CCc4ccccc4C3)CCOCC2)cc1	-7.8%
CC1Oc2ccc(NC(=O)c3ccc([N+](=O)[O-])cc3)cc2CN(Cc2ccccc2F)C1=O (stereo not given)	i
O=C(Nc1ccccc1)c1cnc2c(c1)N(C(=O)Cc1ccc(O)cc1)CCC2	-19.8%[44.1 µM]
Cc1ccc(Cl)cc1NC(=O)N1CCC(OC2CCN(S(C)(=O)=O)CC2)CC1	110.8%
O=C(c1cnccn1)N1CC[C@H]2COC(=O)N2c2cc(F)ccc2C1	2.8%[44.1 µM]
Cc1ccccc1-c1nccc2c(=O)cc(N(C)C3CCOCC3)oc12	i
CCN(CC)C(=O)C(NC(=O)c1cccs1)C1CCN(C(=O)CCc2ccccc2)CC1 (stereo not given)	i
CN1CCN(Cc2nc(C3(O)CCN(Cc4ccc(C(F)(F)F)cc4)CC3)cs2)CC1	i
CCCN1CCC2(CCN([S+](=O)([O-])c3cccs3)CC2)Oc2ccccc21	11.2µM*
CCCCNC(=O)N1CCc2c(c3cc(F)ccc3n2C)C1	-16.3%
Cc1cccc(NC(=O)c2c(NC(=O)c3ccco3)sc3c2CCC(C)C3)c1 (stereo not given)	i
SMILES	Pf Dd2 growth
CCCn1c(C)cnc1C1CCN(S(=O)(=O)c2cn(C)cn2)C1 (stereo not given)	12.3%
CCn1ccc(C(=O)N2CCC(c3nnc(Cn4cncn4)n3C)CC2)n1	-27.4%
OCCC1CN(Cc2c(F)ccc(F)c2F)CCN1C1CCCC1 (stereo not given)	i
Cc1cnc(C2CC2)n1CCNC(=O)c1cncn1C	1.1%
O=C(Nc1ccc(Oc2ccccc2)cc1)N[C@H]1CO[C@H]2[C@@H]1OC[C@@H]2n1cc(-c2ccccc2)nn1	-7.6%
CC(C)C(=O)N1CCCC2(Cc3ccccc3CN2[S+](=O)([O-])c2ccccc2)C1 (stereo not given)	-19.1%
COCCN1C(=O)CS(=O)(=O)C12CCN(C(=O)C1(c3ccc(OC)cc3)CC1)CC2	-3.6%
COc1cccc(CC(=O)NCC(=O)N2CCCCCNC(=O)CC2c2ccccc2)c1 (stereo not given)	-9.7%
O=C(NC1CCCC1)c1ccc(N2CC3CC(C2)[C@H]2CCCC(=O)N2C3)nc1 (stereo not given in full)	-16.8%
O=C(O)c1ccc2c(c1)n(Cc1cccc(F)c1)c(=O)c1ccnn12	i
O=C(C1CC(=O)N(C2CCCCC2)C1)N1CCC2(CC1)NCCc1c2[nH]c2ccccc12 (stereo not given)	i
COC(=O)c1ccc(NC(=O)C(=O)NCC(c2cccnc2)N2CCN(c3ccccc3)CC2)cc1 (stereo not given)	-9.7%
O=C1NC2(CN(C(=O)c3ccc(C(F)(F)F)cc3)C2)Oc2ccccc21	-12.2%
CCN1CC(c2ccccc2)CC2(CCN(C(=O)COC)CC2)C1 (stereo not given)	-7.9%
COc1ccc(CC(=O)N2CC[C@@H](CC(=O)O)[C@@H](CC3=NCCc4cc(OC)c(OC)cc43)C2)cc1	-1.7%
Cc1ccc2c(c1)nc1n2[C@@H](CNC(=O)c2cccnc2)COC1	0.3%[44.1 µM]
CCCN1CCC2(CC1)Cc1ccccc1CN(C(=O)C(C)C)C2	-16.3%
COc1cccc([S+](=O)([O-])N2CCC3(CC2)CC(=O)c2ccccc2O3)c1	i
COc1ccc(Nc2c(-c3cc(Br)ccc3O)nc3ncccn23)cc1OC	1.26µM*
Cc1cccc(C(=O)N2C(C(=O)NCC3CCCO3)COC23CCN(C(=O)C(C)(C)C)CC3)c1 (stereo not given)	4.8%
CCCN(CC1CCOC1)C(=O)Nc1ccc(C)c(F)c1 (stereo not given)	i[5.79 µM]
Cc1ccc(C(=O)Nc2c(C)nc3ccccn3c2=O)cc1	16.5%
CNC(=O)c1c(NC(=O)/C=C/c2ccccc2)sc2c1CCC2	-17.3%
CC1=C[C@@H](CNC(=O)CCC(=O)O)[C@H](C(C)C)C[C@H]1Cc1nc2ccc(F)cc2[nH]1	-17.4%[44.1 µM]
Cc1nc(CN2C(=O)OC3(CCN(CCCc4ccccc4)CC3)C2(C)c2ccccc2)cs1 (stereo not given)	i
SMILES	Pf Dd2 growth
Cc1nnc(N2CCC(C(=O)NCCc3ccccc3Cl)CC2)c2nn(-c3ccccc3)c(C)c12	11.2µM*
COc1ccccc1N1CCN(C(=O)CSc2nc(C)cc(=O)[nH]2)CC1	54.3%
CN1CCCCCC(O)c2cc(C(=O)Nc3cccc(OC(F)(F)F)c3)ccc21 (stereo not given)	14.1µM*
O=C([C@@H]1C[C@H](F)CN1C(=O)NC1CCCC1)N1CCc2ccccc2C1	-21.6%
COCC1CN(C)CC12CCN(Cc1cc(Br)ccc1F)CC2 (stereo not given)	3.55µM*
COc1ccc(-c2cc(N3CCC(NC(=O)c4cc(C)cc(C)c4)C3)n[nH]2)cc1 (stereo not given)	i
COc1ccccc1CN1Cc2cc(NC(=O)c3ccc4c(c3)OCO4)ccc2OC(C)C1=O (stereo not given)	3.98µM*
Cc1ccc(-n2nc(C)c([C@@H]3C=C[C@@H](NC(=O)c4cccs4)C3)c2C)cc1Cl	11.2µM*
Cc1cc(N)c(-n2cc3c(c2-c2ccc(Br)cc2)c(=O)n(C)c(=O)n3C)cc1C	-18.1%
Cc1ccccc1C(=O)N1CCC(c2nn(C)c(=O)[nH]2)CC1	2.4%[44.1 µM]
COc1ccc(CCNC(=O)c2cnn(-c3cccc(C)c3)c2C2CCN(C(=O)OC(C)(C)C)CC2)cc1OC	11.2µM*
COc1ccc2c(CNCCc3cccs3)c(C(=O)O)n(Cc3ccc(F)cc3Cl)c2c1	i
CN(CC(=O)N1CCN(Cc2ccccc2)CC(O)C1)C1CCCC1 (stereo not given)	8.91µM*
COc1ccc(C(=O)N[C@@H]2C=C[C@@H](c3c(C)nn(-c4ccc(C)c(Cl)c4)c3C)C2)cc1	4.47µM*
O=C(CCC1CCCC1)NC1CCc2nn(CC3CC3)c(=O)n2CC1 (stereo not given)	i
c1ccc(N2CCN(Cc3cc(CC4(NCc5ccncc5)COC4)no3)CC2)cc1	-20.6%[44.1 µM]
CN(Cc1cnn(-c2ccc(F)cc2)c1)C(=O)c1cn(Cc2cccc3ccccc23)nn1	-3.4%
